# Hits are enriched below; roughly 9.3% of the tested compounds scored in any of these assays.
# Rab9 promoter act = activators of Rab9 promoter. Huh7 Rab9 promoter-luciferase reporter, luminescence, 24 h. Potency, µM (doses to about 9.22 µM), most hits filed as activators. 2.8% of 320,000 active. AID 485297; note: nearly all actives have a fitted effect of over 60% in size
#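 Luciferase signal after 10 min detection reagent at ambient indicates Rab9 promoter upregulation; stably transfected Huh7 cells were treated 24 h with compound in DMSO at 37 °C, 5% CO2.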
# NPC1 prom act = activates the NPC1 promoter. Huh7 NPC1 promoter luciferase reporter, 24 h. Potency, µM (highest dose often 9.22 µM), actives largely listed as activators. 2.4% of 320,000 active. AID 485313; note: nearly all actives have a fitted effect of over 60% in size
#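 Luminescence read-out of NPC1 promoter-driven luciferase in stably transfected Huh7 cells; compounds delivered in DMSO and left 24 h at 37C, 5% CO2, qHTS titration format.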
# ELG1 DNA repair = blocks ELG1-dependent DNA repair in HEK293T cells; HEK293T ELG1-luciferase reporter, luminescence, 16 h; DNA damage induced by 5-fluorouridine; Potency, µM (series often up to 46.1 µM), most hits filed as inhibitors; 2.3% of 330,000 active; AID 504467; note: nearly all actives have a fitted effect of over 55% in size
#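 Cells (2,000 per well) received 5-fluorouridine plus test compound or DMSO and were incubated 16 hr at 37 °C, 5% CO2. Luciferase activity was read by luminescence 30 min after ONE-Glo addition; signal suppression marked inhibition of damage-induced ELG1 function.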
# FLuc counter = firefly luciferase modulation, counter-screen for miR-21 project; 6.9% of 360,000 active; AID 588342; P08659; Potency, µM (doses to about 57.5 µM), hits mostly inhibitors; purified FLuc, Km substrates, luminescence inhibition; note: nearly all actives have a fitted effect of over 55% in size
# Target sequence (P08659 whole entry, looked up): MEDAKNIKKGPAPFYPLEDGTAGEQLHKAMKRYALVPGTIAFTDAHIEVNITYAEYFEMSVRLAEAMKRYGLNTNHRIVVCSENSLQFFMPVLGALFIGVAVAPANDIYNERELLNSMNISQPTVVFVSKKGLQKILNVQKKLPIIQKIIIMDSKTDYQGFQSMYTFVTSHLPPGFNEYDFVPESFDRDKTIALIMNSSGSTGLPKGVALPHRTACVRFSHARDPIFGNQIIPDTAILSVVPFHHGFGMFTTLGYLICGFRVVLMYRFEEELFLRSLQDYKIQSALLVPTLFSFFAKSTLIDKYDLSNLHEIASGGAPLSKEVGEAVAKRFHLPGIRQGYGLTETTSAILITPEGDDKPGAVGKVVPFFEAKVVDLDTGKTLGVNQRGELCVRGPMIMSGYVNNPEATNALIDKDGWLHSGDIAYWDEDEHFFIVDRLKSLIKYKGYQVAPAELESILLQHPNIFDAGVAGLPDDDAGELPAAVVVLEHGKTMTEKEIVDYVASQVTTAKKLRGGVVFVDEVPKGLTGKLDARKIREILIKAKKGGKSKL
#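 Biochemical qHTS of compounds, final roughly 60 µM downward over six points, against 10 nM purified firefly luciferase using Km concentrations of substrates (10 uM D-luciferin, 10 uM ATP) in Tris acetate pH 7.5 buffer; luminescence output.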
# SMN2 splice up = enhancers of SMN2 splice variant expression; Potency, µM (top dose mostly 46.1 µM), most hits filed as activators; HEK293 SMN2-luciferase splicing reporter, luminescence, 30-36 h; 2.8% of 210,000 active; note: nearly all actives have a fitted effect of over 55% in size
#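 HEK293 cells carry an SMN2 […]–luciferase reporter in which exon 7 inclusion puts luciferase in frame. Cells were plated 10-12 h before compound addition, then incubated 30-36 h at 37C. ONE-Glo luminescence was read; sodium butyrate at 4.5 mM final served as control.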
# ELG1 genotox = genotoxicity induction in ELG1-luciferase HEK293T cells; HEK293T ELG1-luciferase reporter, luminescence, 16 h; Potency, µM (doses to about 46 µM), actives largely listed as activators; 1.3% of 330,000 active; AID 504466; note: nearly all actives have a fitted effect of over 60% in size
#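 After overnight (16 hr) compound treatment at 37 °C, ELG1-luciferase HEK293T cells were lysed with ONE-Glo; luminescence quantified 30 min later at room temperature.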
# Hits are given with their value; i = inactive; ? = inconclusive; nt = no result shown; ! = a repeat was not active; [ ] = remark or other dose. Calls come from the whole dose curve; as a rule, active = well fitted curve in the direction sought with a large enough effect; inconclusive = small, poorly fitted or top-dose-only effect, or another doubt; inactive = no such curve, though single readings can be large; an effect the other way counts as inactive or inconclusive.
SMILES,Rab9 promoter act,NPC1 prom act,ELG1 DNA repair,FLuc counter,SMN2 splice up,ELG1 genotox
COc1ccccc1S(=O)(=O)Cc1ccc(C(=O)N2CCN(c3cccc(Cl)c3)CC2)o1,i,i,12µM,?,i,i
Cc1nn(-c2ccccc2)c(C)c1/C=N/NC(=O)c1cnccn1,i,i,i,?,nt,i
CN=C1NN=C(c2cc(C)n(-c3c(C)n(C)n(-c4ccccc4)c3=O)c2C)CS1,i,i,i,i,i,i
N/C(=N\OC(=O)Cc1cccs1)c1cccc([N+](=O)[O-])c1,i,i,?,?,i,i
O=C(N/N=C/c1ccc2cccc(OCc3ccccc3)c2n1)c1ccc(Cl)cc1,i,i,?,6.75µM,i,i
NC(=O)c1ccc(NC(=O)CSc2nnc(-c3ccc4c(c3)OCO4)o2)cc1,i,i,i,i,nt,i
Cc1ccc(NC(=O)Nc2nc3c(s2)CCCCCC3)cc1C,nt,nt,nt,i,nt,nt
CCOc1ccc2nc(NC(=O)c3cc(=O)c4ccc(C)cc4o3)sc2c1,nt,nt,nt,?,i,nt
O=C(N/N=C/c1cccs1)c1[nH]ncc1Br,3.98µM,3.55µM,?,21.3µM,nt,16.4µM
COc1ccc(NC(=O)CCOc2ccccc2F)cc1S(=O)(=O)N1CCCCC1,nt,nt,23µM,nt,nt,i
Cc1ccccc1NC(=O)c1ccc2ccccc2c1,?,?,?,15µM,nt,?
CCC(Oc1ccccc1)C(=O)Nc1ccc2oc(-c3ccc(OC)cc3)nc2c1 (centres undefined),nt,nt,nt,i,nt,nt
CC(C)(C)N1C(=O)c2ccc(C(=O)Nc3ccc(O)cc3)cc2C1=O,?,?,i,13.5µM,nt,i
Cc1cccc(Nc2nnc(SCC(=O)Nc3ccc(C(=O)O)cc3)s2)c1,i,i,?,1.69µM,i,i
O=C(CSc1nnc(NC(=O)c2ccc(F)cc2)s1)NC1CCCC1,3.55µM,?,?,2.39µM,nt,?
O=C(Nc1cccc(Cl)c1)Nc1ccccc1C(=O)O,0.13µM,0.56µM,?,0.85µM,nt,?
CC(=O)Oc1ccc(Cl)cc1/C=C/c1ccc2ccccc2n1,?,3.16µM,?,5.36µM,14.1µM,i
CC(C)CNC(=O)C1CCN(Cc2ccc(OCc3ccccc3)cc2)CC1,?,i,?,17µM,?,i
O=C(NCc1cccc(F)c1)c1ccc(NC(=O)c2nsc3ccccc23)cc1,nt,nt,nt,4.78µM,nt,nt
O=C(CSc1ncnc2nc[nH]c12)c1ccccc1,4µM,2.8µM,?,21µM,11µM!,i
c1ccc2c(c1)CC/C2=N/Nc1nc2ccccc2[nH]1,2.5µM,?,?,6.7µM,11µM,?
CC(=O)N1CCN(c2cc(N3CCc4ccccc4C3)c(F)cc2[N+](=O)[O-])CC1,i,i,i,i,i,i
CC(=O)Nc1ccc(OS(=O)(=O)c2ccc(C(C)(C)C)cc2)cc1,i,i,i,i,nt,i
Cc1cccc2nc(CSc3nc4ccccc4o3)cn12,i,i,?,15.1µM,i,i
COc1ccc(NC(=O)c2c(-c3c(Cl)cccc3Cl)noc2C)c(OC)c1,i,i,23µM,i,nt,i
SMILES,Rab9 promoter act,NPC1 prom act,ELG1 DNA repair,FLuc counter,SMN2 splice up,ELG1 genotox
Cc1cccc(OCC(=O)Nc2cccc(C(=O)Nc3ccccc3C(=O)O)c2)c1,i,i,i,?,i,i
CCN(C(=O)COC(=O)c1nccnc1N)c1cccc2ccccc12,nt,nt,i,nt,nt,i
CCOCCCNc1nc2ccccc2[nH]1,i,i,i,i,i,i
CC(C(=O)NC1C=CS(=O)(=O)C1)N1C(=O)/C(=C/c2cccc(Cl)c2)SC1=S (centres undefined),i,i,i,15µM,nt,i
CCCCCC(=O)Nc1cccc(C2=NOC3(C2)C[C@H](C(N)=O)N(C(=O)COc2ccc(Cl)cc2)C3)c1 (some centres undefined),i,i,7.3µM,i,nt,i
CCc1ccccc1NC(=O)c1sc2nc3n(c(=O)c2c1C)CCC3,nt,nt,nt,i,nt,nt
CS(=O)(=O)Nc1ccc(C2=NN(S(C)(=O)=O)C(c3ccccc3)C2)cc1 (centres undefined),i,i,?,i,?,i
Nc1nc(NC(=O)c2ccc(Cl)cc2)nn1-c1ccccc1,i,i,i,19µM,i,i
CC(=O)Cn1cnc2scc(-c3ccc(C)c(C)c3)c2c1=O,i,i,i,i,nt,i
CN(C)S(=O)(=O)c1ccc(Cl)c(C(=O)OCC(=O)NNC(=O)c2cccs2)c1,i,i,i,i,nt,i

# High-throughput results: PubChem, National Center for Advancing Translational Sciences (NCATS)
